# High-throughput results as filed in PubChem BioAssay.
# BRCT inh red = disrupts BRCA1 BRCT binding to phosphoprotein, red fluorophore readout; P38398; BRCT-phosphopeptide binding, red fluorescence polarization; Potency, µM (highest dose often 76.9 µM), without a hit: at the highest dose activity change, negative = inhibition, usual class: inhibitors; 0.03% of 75,000 active; AID 892; note: % is set by controls: 0 for no effect and ±100 for the full control effect
#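 Rhodamine-labelled pBACH1 10-mer (100 nM) bound to BRCT domain (100 nM) at pH 7.3; compounds incubated 12 min room temperature, polarization read. Free peptide defines full inhibition; unlabelled decapeptide titrated as control.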
# YjeE inh = YjeE (TsaE) inhibition, E. coli; Potency, µM; 0.05% of 71,000 active; AID 605; purified YjeE enzyme, qHTS inhibition assay; P0AF67
#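 Purified YjeE (10 uM) with BODIPY Texas Red-labeled ADP probe (2 uM); compounds pin-transferred, 15 min at room temperature. Binding inhibition read as decreased fluorescence polarization; ADP titration as control.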
# DNA Pol III inh = blocks replication by bacterial DNA polymerase III holoenzyme. 0.25% of 71,000 active. Potency, µM (titrated, usually from 57.1 µM), for the others: top-dose activity change, negative = inhibition. reconstituted DNA polymerase III holoenzyme replication, biochemical; note: potency is the fitted concentration of half-maximal effect; % is set by controls: 0 for no effect and ±100 for the full control effect
#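 Reconstituted *E. coli* holoenzyme (0.35 nM Pol III, 1 nM beta, 154 nM SSB, 2 nM primase) was preincubated with compound for 15 min at RT. Synthesis on 1.4 nM ssM13Gori ran 35 min, then was stopped with PicoGreen/EDTA and read as dsDNA fluorescence.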
# Tau fil binding = binds recombinant human tau filaments; P10636; recombinant tau filaments, thioflavin S fluorescence, 15 h; filaments grown with octadecylsulfate alongside compound; Potency, µM (doses to about 57.1 µM), for the others: at the highest dose activity change, negative = inhibition; 2% of 71,000 active; AID 596;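 note: potency is the fitted concentration of half-maximal effect; % is set by controls: 0 for no effect and ±100 for the full control effect; actives lower thioflavin S fluorescence by blocking filaments or displacing dye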
#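 Recombinant tau protein (human, 1 uM final) plus 30 uM ODS in HEPES pH 7.4 with NaCl, DTT and thioflavine S. Compound present from the start; fluorescence at 510 nm after 15 h, 37 C.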
# BRCT PPI green = blocks human BRCA1 BRCT binding to phosphopeptide, green readout; P38398; BRCA1 BRCT-phosphopeptide binding, green fluorescence polarization; Potency, µM (doses to about 76.9 µM), for inactives: at the top dose activity change, negative = inhibition, usual class: inhibitors; 0.05% of 75,000 active; AID 875;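 note: potency is the fitted concentration of half-maximal effect; plate controls were peptide without protein for full effect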
#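 Compounds were incubated for 12 min at room temperature with a complex of 100 nM fluorescein-tagged pBACH1 decapeptide and 250 nM His-tagged BRCT protein. Buffer was phosphate pH 7.3 with EDTA, DTT and Tween 20. Disruption of binding lowers the polarization signal.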
# Hsp90 Hop PPI = changes Hsp90-Hop TPR2A binding signal, up or down | AlphaScreen TPR2A-His6 binding biotin-Hsp90 C-terminal peptide | AID 595 | Potency, µM (titrated, usually from 57 µM), for the others: at the top dose activity change, negative = inhibition | 0.44% of 71,000 active; active = well fitted curve in either direction with a large enough effect; inconclusive = small, poorly fitted or top-dose-only effect, or another doubt; note: potency is the fitted concentration of half-maximal effect; % is set by controls: 0 for no effect and ±100 for the full control effect
# Starred values were filed as active, the others as inactive; i = inactive; ? = inconclusive; . = no result shown; [ ] = another dose, or the depositor's remark. Compounds with a hit are over-represented: about 2.4% of the library has one in this group of screens. Unless noted, calls come from the whole dose curve; as a rule, active = well fitted curve in the direction sought with a large enough effect; inconclusive = small, poorly fitted or top-dose-only effect, or another doubt; inactive = no such curve, though single readings can be large; an effect the other way counts as inactive or inconclusive.
SMILES,BRCT inh red,YjeE inh,DNA Pol III inh,Tau fil binding,BRCT PPI green,Hsp90 Hop PPI
COc1cc(NC(=O)C2CCCO2)c(OC)cc1NC(=O)c1ccccc1 (configuration not stated),1%,i,0%,25µM*,1%,-11%
O=C(c1ccc(-c2cccc(C(F)(F)F)c2)o1)N1CCOCC1,-1%,i,-10%,8%,2%,-4%
CCOC(=O)CCCCC(=O)c1[nH]c(=O)[nH]c1CSc1nc(C)cc(C)n1,-1%,i,-5%[11.4 µM],5%[11.4 µM],0%,?
CCCSC1=N/C(=C\C=C\c2ccco2)C(=O)S1,-30%,i,1.3µM*,2µM*,-10%,-27%
COc1cccc(CNc2ccc(S(N)(=O)=O)cc2)c1OC,1%,i,2%,-1%,1%,-3%
CN1C(=O)CSc2ccc(NC(=O)Nc3ccccn3)cc21,-2%,i,3%,10µM*,15%,-9%
COc1cccc(Cn2c(=O)c(-c3cccs3)nc3cncnc32)c1,0%,i,3%,?,2%,-4%
S=C(c1ccc(-c2ccc(Cl)c(Cl)c2)o1)N1CCOCC1,0%,i,9%,10µM*,1%,?
O=S1(=O)CCN(Cc2ccccn2)CC1,-2%[15.4 µM],i,-3%[11.4 µM],1%[11.4 µM],-1%[15.4 µM],-5%[11 µM]
O=C(O)c1cccc(N=Nc2c(S(=O)(=O)O)ccc3c2C(=O)c2ccccc2C3=O)c1O,-2%[15.4 µM],i,-8%[11.4 µM],3.2µM*,-2%[15.4 µM],-17%[11 µM]
O.O.O.O.O.O.O.O=S(=O)([O-])[O-].[Co+2],0%,?,-1%,3.2µM*,0%,?
CCCCCCCCCCCCCCCCCCNC(=O)OC[C@@H](COP(=O)([O-])OCC[n+]1ccsc1)OC,-1%,i,-3%,-2%,-4%,-3%
CC(C)CCNC(=O)c1cnn2c(C(F)(F)F)cc(-c3ccco3)nc12,1%,i,-7%,16µM*,-1%,0%
CCN(CC)c1cccc(O)c1,-1%,i,-2%,-5%,0%,-4%
O=[N+]([O-])c1ccc(Nc2nc3ccccc3s2)cc1,1%[15.4 µM],i,-7%[11.4 µM],4µM*,-1%[15.4 µM],-23%[11 µM]
CC(=NCCCn1ccnc1)C1=C(O)c2ccccc2C1=O,-2%,i,-6%,-13%,-2%,13µM*
Cc1cc(N)c2cc(NC(=O)Nc3ccc4nc(C)cc(N)c4c3)ccc2n1,0%[15.4 µM],i,4µM*,247%[11.4 µM],9%[15.4 µM],?
N#CCCn1cc(C(CC(=O)c2ccccc2)C(=O)O)c2ccccc21 (configuration not stated),0%,i,-1%,7%,-1%,-2%
Cc1cccn2c(=O)c3cc(C(=O)NC4CCCC4)c(=N)n(C4CCCC4)c3nc12,-3%,i,-10%,0.4µM*,-1%,4%
CCCC12CN3CC(C)(CN(C1)C31C(=O)Nc3ccc(C)cc31)C2=O (configuration not stated),-4%,i,-1%,20µM*,-1%,-5%
Cc1ccc(C)c(N2CCN(C(=O)CCS(=O)(=O)c3cccc4nonc34)CC2)c1,1%,i,-8%,32µM*,-1%,-19%
O=C(Cn1nnc2c(cnn2-c2ccc(F)cc2)c1=O)OC1CCCCC1,-3%,i,-5%,20µM*,2%,?
Clc1ccc2nc(NC3=NCN(CCN4CCOCC4)CN3)nc(-c3ccccc3)c2c1,0%,i,-5%,7.9µM*,-1%,-1%
Cc1ccc2cc(C#N)c(N3CCCC3)nc2c1C,-1%,i,-4%,-29%,1%,1%
CN1C[C@@H](O)[C@@H](O)[C@@H](O)[C@@H]1CO,.,i,-4%,-2%,.,-2%
SMILES,BRCT inh red,YjeE inh,DNA Pol III inh,Tau fil binding,BRCT PPI green,Hsp90 Hop PPI
C/C(=N/Nc1ccc2ccccc2n1)c1ccccc1O,0%[15.4 µM],i,9%[11.4 µM],-6%[11.4 µM],-2%[15.4 µM],-4%[11 µM]
CCCS(=O)(=O)n1nc(-c2ccc(Br)cc2)cc1N,6%,i,-1%,-19%,-2%,-1%
O=C1NC(c2ccco2)Nc2ccccc21 (configuration not stated),-1%,i,-8%,-20%,-2%,-9%
C=CCSc1nnc(-c2cc(Br)ccc2N)c(=O)[nH]1,1%,i,-7%,-22%,-2%,-2%
O=C(O)c1cc(-c2ccco2)nc2ccc(Br)cc12,-3%,i,25µM*,-12%,-2%,-1%
CCCCCn1c(=NC(=O)c2ccco2)c(C(=O)OCC)cc2c(=O)n3ccccc3nc21,-1%,i,-5%,5µM*,-2%,-6%
C=CCn1c2ccccc2c2nnc(SCC(=O)NC(C(=O)OC)C(C)C)nc21 (configuration not stated),1%,i,-9%,8%,-2%,-2%
CN1CCc2c(sc3c2C(=O)NC(c2ccc(-c4cccc(Cl)c4)o2)N3)C1 (configuration not stated),1%,i,-18%,1.3µM*,13%,?
C[C@H]1[C@H](C)CC[C@@]2(C(=O)O)CC[C@]3(C)C(=CC[C@@H]4[C@@]5(C)CC[C@H](O)C(C)(C)[C@@H]5CC[C@@]43C)[C@@H]12,.,i,-2%,?,.,2%
CC1(NC[C@@H](O)COc2cccc3[nH]ccc23)CCC(C(C)(C)NC(=O)CBr)CC1 (some centres not stated),.,i,-1%,-7%,.,-16%
COc1ccc(NC(=O)c2c(OC)cccc2OC)c(OC)c1,-1%,i,-1%,16µM*,1%,?
C[N+](C)(C)CCN(Cc1cccs1)c1ccccn1,1%[15.4 µM],i,-15%[11.4 µM],1%[11.4 µM],-2%[15.4 µM],-4%[11 µM]
O=C(O)c1cccc2c1C(=O)N(Cc1ccncc1)C2,-1%,i,-3%,1%,-1%,3%
CC(C)(C)c1cc(C(c2cccnc2)N2CCN(CCO)CC2)cc(C(C)(C)C)c1O (configuration not stated),-2%,i,-2%,-4%,3%,-6%
O=C(Nc1nc(-c2ccco2)c(-c2ccco2)s1)C1CC(=O)N(c2ccc3c(c2)OCCO3)C1 (configuration not stated),?,i,10µM*,63%,?,?
CC1=C(C)CC(c2ccccc2)C(C(=O)c2ccccc2O)C1 (configuration not stated),-1%[15.4 µM],.,.,.,1%[15.4 µM],.
Cc1ccc(C(=O)Nc2ccc(N3CCOCC3)cc2)cc1,1%,i,-4%,15%,-4%,-5%
COc1ccc(Oc2ncc3nc(-c4cccc(C#N)c4)c(=O)n(Cc4cccc(OC)c4)c3n2)cc1,-3%,i,-4%,10µM*,-4%,-7%
Cc1ccccc1NC(=O)Cn1c(C)nc2ccc(NC(=O)C3CC3)cc2c1=O,1%,i,-4%,-4%,1%,-4%
COc1ccccc1-c1cc(C(=O)N2CCc3ccccc3C2)no1,0%,i,7%,113%,2%,?
O=C(Nc1cccc2nsnc12)C1CC(=O)N(c2ccccc2)C1 (configuration not stated),-4%,i,-6%,20µM*,-5%,-2%
CCOC(=O)N1CCN(c2c(F)cc3[nH]c(=S)[nH]c3c2Br)CC1,1%,i,3%,16µM*,1%,0%
